Measured values: PubChem BioAssay (NCI)
This is part of a sample that, as a whole, favours compounds with a hit. Of some 83,000 tested, about 20% had one in any assay.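 Results are percent growth after 48 hours of single-concentration exposure. 100 means growth as in untreated cells, lower positive values show inhibition; negative values down to -100 show cell death.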 Values without a mark were called inactive. Activity calls are given as the source filed them. Rule for the calls: active = growth percent below 10; inactive = the rest.

Each molecule was assayed on ACHN renal (assay: NCI-60 one-dose screen, 48 h (100 = growth as untreated, 0 = no growth, -100 = all killed)). Details: 10 µM unless noted.
Molecule `Oc1ccccc1/C=N/Nc1nc(N/N=C/c2ccccc2O)nc(N2CCOCC2)n1` has a growth of 28.1%. For `IP(CCCSc1n(Cc2ccc3ccccc3c2)c(-c2ccccc2)c(-c2ccccc2)[n+]1Cc1ccc2ccccc2c1)(c1ccccc1)(c1ccccc1)c1ccccc1`, the growth was 87.9%. In the case of `Cn1cc(-c2nnc(N)nc2-c2cn(C)c3ccc(F)cc23)c2cc(F)ccc21`, the growth is reported as 100%. Molecule `N/C(=N\OC(=O)CSc1nc2ccccc2s1)c1ccc(Cl)cc1` has a growth of 91.4%.

These molecules were tested on CAKI-1 renal in the same assay as above. Details: 10 µM.
Work on `NS(=O)(=O)c1ccc(Nc2nc(N/N=C/c3ccc(F)cc3)nc(Nc3ccccc3)n2)cc1` yielded a growth of 56.8%. `COc1ccc(-c2cc(-c3ccc(Cl)cc3)nc3nc(N)nn23)cc1` was tested, and the growth was 83.7%. `COc1ccc(Cn2cc3c(c2-c2cc(OC)c(OC)c(OC)c2)CCCc2cnoc2-3)cc1` was tested, and the growth was 19.6%. For `CN(c1ccc(F)cc1)S(=O)(=O)c1ccc(-c2cnc(C3CC3)o2)cc1`, the growth was 39%. `COC[C@]12CC[C@@H](C)[C@H](C)[C@H]1C1=CC[C@@H]3[C@@]4(C)CCCNC(C)(C)[C@@H]4CC[C@@]3(C)[C@]1(C)CC2` gave a growth of 35%. Molecule `C=C(C)[C@@H]1CC[C@]2(C(=O)ON)CC[C@]3(C)[C@H](CC[C@@H]4[C@@]5(C)C/C(=C/c6ccc(Br)cc6)C(=O)C(C)(C)[C@@H]5CC[C@]43C)[C@@H]12` has a growth of 50%. Work on `CN(c1ccc(Br)cc1)S(=O)(=O)c1ccc(-c2cnc(C3CC3)o2)cc1` yielded a growth of 36.9%. For `CCCCCCNC(=O)Oc1ccc(/C(=C(\C)c2ccc(Cl)cc2)c2ccc(OCCN(C)C)cc2)cc1`, the growth was 70.4%. `C=C(C)[C@@H]1CC[C@]2(COS(C)(=O)=O)CC[C@]3(C)[C@H](CC[C@@H]4[C@@]5(C)CCCNC(C)(C)[C@@H]5CC[C@]43C)[C@@H]12` was tested, and the growth was 86.8%. For `O=C(NNc1nc2cc(F)ccc2n2cncc12)c1cnccn1`, the growth was 7.86% (active). `CN1CCN(c2ccc3c(C(N)=O)c(NC(=O)c4ccc(C(C)(C)C)cc4)sc3c2)CC1` was tested, and the growth was 100%. `NC(=O)C(=Cc1ccc(Cl)cc1)C(N)=O` was tested, and the growth was 49.2%. Work on `CCN1C(=O)N(CC)C2SC(N/N=C/C=C/c3ccccc3OC)=NC21` (configuration not stated) yielded a growth of 46.7%. For `CC(=O)C1=NN(c2ccc(Cl)cc2)C(=O)CN1C`, the growth was 95.7%. Work on `CCOC(=O)c1c(NCC(=O)Nc2ccc(Br)cc2)sc2c1CCCC2` yielded a growth of 27%. For `CN1CCN(c2ccc3c(c2)nc(NNC(=O)c2ccncn2)c2cccn23)CC1`, the growth was 6.41% (active). Work on `CCOc1c(C#N)c(Nc2ccc(S(N)(=O)=O)cc2)c(C#N)c2nnc(C)n12` yielded a growth of 88.7%. With `O=c1[nH]c(CNc2ccc(NCc3c(-c4ccccc4)no[n+]3[O-])cc2)nc2c1cnn2-c1ccccc1` the growth was 55.1%. With `C#CCOc1ccc(C(Nc2ccc(Cl)cc2)c2nnnn2C2CCCCC2)cc1` (configuration not stated) the growth was 50.3%. For `COc1cc(/C=N/Nc2ccnc3cc(Cl)ccc23)cc(OC)c1O`, the growth was -93% (active). `COc1cc(C(=O)C[n+]2ccc3ccccc3c2)cc(OC)c1OC` showed a growth of 92.6%. Work on `Cc1ccc(NC(=O)c2ccc(CN3CCN(C)CC3)c(I)c2)cc1Oc1ccc(-c2[nH]nc3ncnc(N)c23)cc1` yielded a growth of 89.9%. For `COc1ccc(Cn2cc3c(c2-c2ccccc2)CCCc2cnoc2-3)cc1`, the growth was 46.1%. In the case of `N#Cc1c(NC(=O)c2ccc(F)c(Cl)c2)sc2c1CCC(=O)C2`, the growth is reported as -67% (active). In the case of `c1ccc(-c2c(-c3ccccc3)[n+](Cc3ccc4ccccc4c3)c(-c3ccccc3)n2Cc2ccc3ccccc3c2)cc1`, the growth is reported as -93.4% (active). Molecule `CCOC(=O)C1=C(C)N=C2Sc3ccccc3N2C1c1ccccc1` (configuration not stated) has a growth of 65.6%. With `CCn1c2ccc(/C=N/NS(=O)(=O)CCN(C)C)cc2c2cc(/C=N/NS(=O)(=O)CCN(C)C)ccc21` the growth was 82.1%. `Cn1cc2c(c1)-c1c(sc3nc(-c4ccc(NC(=O)Nc5cc(C(C)(C)C)on5)cc4)cn13)CC2` was tested, and the growth was 28.1%. `CCOC(=O)c1c(NC(=O)c2ccc(C(C)(C)C)cc2)sc2cc(OCCN3CCCCC3)ccc12` was tested, and the growth was 84.2%. Work on `COc1ccccc1/C=C/C=N/NC1=NC2C(S1)N(C)C(=O)N2c1ccccc1` (configuration not stated) yielded a growth of 46.4%. `CC1(C)CC[C@]2(C(=O)O)CC[C@]3(C)C(=CCC4[C@@]5(C)C[C@@H](O)[C@@H]6OC(c7cccc([N+](=O)[O-])c7)OC[C@@]6(C)C5CC[C@]43C)C2C1` (some centres not stated) gave a growth of 79.7%. `CN(C)c1ncc(/C=C2\SC(=S)N(Cc3ccccc3Cl)C2=O)s1` was tested, and the growth was 79.1%. Molecule `O=C(/C=C1\C=CN(CCCCO)c2ccccc21)n1ccc2ccccc21` has a growth of 85.7%. In the case of `C#C[C@]1(O)CC[C@H]2[C@@H]3CC=C4c5sc(Nc6nc(C)cc(OC)n6)nc5CC[C@]4(C)[C@H]3CC[C@@]21C`, the growth is reported as 19.2%. With `Oc1ccccc1/C=N/Nc1nc(N/N=C/c2ccccc2O)nc(N2CCOCC2)n1` the growth was 4.56% (active). Work on `IP(CCCSc1n(Cc2ccc3ccccc3c2)c(-c2ccccc2)c(-c2ccccc2)[n+]1Cc1ccc2ccccc2c1)(c1ccccc1)(c1ccccc1)c1ccccc1` yielded a growth of 77.6%. In the case of `Cn1cc(-c2nnc(N)nc2-c2cn(C)c3ccc(F)cc23)c2cc(F)ccc21`, the growth is reported as 79.7%. Work on `N/C(=N\OC(=O)CSc1nc2ccccc2s1)c1ccc(Cl)cc1` yielded a growth of 83.4%.
